# Compound activity from PubChem.
# ssDAF-12 act – S. stercoralis DAF-12 nuclear receptor activators, primary screen, cell-based, luminescence, HEK293, GRIP1 co-expression, lit1-tk-luc | 370,000 tested, 1% active | AID 652126, 2013 | HEK293 ssDAF-12/GRIP1 lit1-tk-luc reporter; % of 3 µM dafachronic acid response | activation, % at 6.8 µM | Nuclear hormone receptor DAF-12 (Strongyloides stercoralis);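 active = activation above the mean over all tested compounds plus 3 SD, cut at about 0.9% in these data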;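 also: 0% = DMSO-only wells and 100% = 3 µM delta7-dafachronic acid wells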
# DAX1 inh-1 – DAX1 (NR0B1) inhibitors on StAR promoter, primary screen, cell-based, luminescence, SF-1 (NR5A1), full-length DAX-1; 370,000 tested, 1.1% active; inhibition, % at 6.8 µM; HEK293T StAR-luciferase reporter, SF-1/DAX-1 repression relief;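 active = inhibition above the mean over all tested compounds plus 3 SD, cut at about 3.6% in these data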;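 also: 0% = DAX-1 cells with DMSO and 100% = cells lacking DAX-1 with DMSO; higher inhibition means more luminescence from relief of DAX-1 repression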
# DAX1 inh-2 – DAX1 (NR0B1) inhibitors, primary screen, cell-based, HEK293, Gal4-DAX1, luciferase luminescence; Nuclear receptor subfamily 0 group B member 1 (Homo sapiens), P51843; HEK293 Gal4-DAX1 luciferase reporter; inhibition, % at 6.75 µM; 340,000 tested, 0.99% active; AID 504766, 2011;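 active = inhibition above the mean over all tested compounds plus 3 SD, cut at about 4.2% in these data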;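 also: 0% = DAX1-transfected cells with DMSO and 100% = empty-vector control cells with DMSO; inhibition shows as a rise in luminescence from relieved DAX1 repression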
# Target sequence (P51843 207-470 limits assumed): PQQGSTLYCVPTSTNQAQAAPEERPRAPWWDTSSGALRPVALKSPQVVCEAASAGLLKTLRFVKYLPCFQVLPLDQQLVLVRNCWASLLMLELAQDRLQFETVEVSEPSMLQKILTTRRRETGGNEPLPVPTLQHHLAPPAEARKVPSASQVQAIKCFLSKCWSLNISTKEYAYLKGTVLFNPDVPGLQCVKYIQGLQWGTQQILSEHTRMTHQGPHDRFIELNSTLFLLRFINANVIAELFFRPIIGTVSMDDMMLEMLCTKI
# hcDAF-12 act – H. contortus DAF-12 nuclear receptor activators, primary screen, cell-based, luminescence, HEK293, lit1-tk-luc reporter | HEK293 hcDAF-12 lit1-tk-luc reporter; 0% DMSO, 100% Δ7-dafachronic acid | activation, % at 6.8 µM | 370,000 tested, 1.4% active;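 active = activation above the mean of all tested compounds plus 3 SD, cut at about 5.5% in these data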;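 also: 100% = response to 3 µM Δ7-dafachronic acid high control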
# hgDAF-12 ag – H. glycines DAF-12 receptor agonists, primary screen, cell-based, luminescence, HEK293, GAL4 fusion, UAS-luciferase; HEK293 GAL4-hgDAF12 UAS-luciferase reporter, agonist luminescence; normalized to butyrate control; activation, % at 6.8 µM; 370,000 tested, 1.8% active; AID 687014, 2013;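 active = activation above a cutoff set at the mean of all screened compounds plus 3 SD, cut at about 10% in these data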;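 also: 0% = DMSO wells and 100% = sodium butyrate wells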
# * = called active by the depositor; · = no result given. Sampled rows, rich in hits. Any-hit rate of the full collection: about 4.1%.
SMILES,ssDAF-12 act,DAX1 inh-1,DAX1 inh-2,hcDAF-12 act,hgDAF-12 ag
O=C(NC1CCC1)c1ccc(C#Cc2cccc(F)c2)nc1,-1,0,·,2,11*
N#Cc1ccc(C(=O)Oc2coc(CSc3ncccn3)cc2=O)cc1,0,·,·,1,3
Cc1cc(-c2n[nH]c(=S)n2N=Cc2cccc(Oc3ccccc3)c2)n[nH]1,-1,0,·,-3,1
Cc1ccc(CNC(=O)CCc2ccc(S(=O)(=O)NC3CCCCC3)cc2)cc1,-2,0,0,5.8*,-3
CN1CCc2c(sc(/N=C/c3cc(Cl)ccc3O)c2C#N)C1,0,1,6.8*,2,3
N#C/C(=C\c1ccccc1C(=O)O)c1nc2ccccc2[nH]1,0,0,4.4*,3,4
O=C(COc1ccc(Cl)cc1)NNC(=O)c1ccc2c(=O)n3c(nc2c1)CCC3,-1,4.1*,-1,0,-2
Cc1ccc(S(=O)(=O)SCCCSS(=O)(=O)c2ccc(C)cc2)cc1,-1,-1,-1,-1,-2
CCCCNC[C@@]12CO[C@H](c3ccc(Cl)cc3)N1[C@@H](c1ccc(Cl)cc1)SC2,1,1,·,0,0
O=C(N/N=C/C(Cl)=C/c1ccccc1)c1ccncc1,-1,-1,·,0,1
O=C(O)CCCCn1c(SCc2cc(=O)n3cc(Cl)ccc3n2)nc2ccsc2c1=O,0,1,0,-1,0
O=C(Nc1nnc(-c2ccccc2F)s1)c1cccnc1,-1,1,5.1*,0,1
COc1ccc(C2CC(=O)C(c3ccc(Br)cc3)=CN2Cc2ccccc2)cc1 (configuration not stated),0,-1,·,-1,4
CC(C)(C)c1cc(NC(=O)c2cccc([N+](=O)[O-])c2)no1,·,·,1,·,·
O=c1c2cc(Cl)ccc2nc(-c2ccccc2)n1O,-1,0,0,-1,2
Cc1cc(C)nc(CC(N)=O)n1,-2,0,5.9*,0,0
COc1ccc(OCC2CCNCC2)cc1,0,0,4.5*,1,4
c1ccc(-c2nnc(-c3ccncc3)o2)cc1,-1,1,0,2,3
Cn1cc(-c2nc3ccccc3[nH]2)c2ccccc21,0,1,0,5,5
Cc1ccccc1-c1noc(-c2ccccc2C(=O)O)n1,-1,1,2,0,-2
COc1ccc(-c2ccc(/C=N/N3C(=O)C4C5C=CC(C6CC56)C4C3=O)o2)c([N+](=O)[O-])c1 (configuration not stated),-1,-1,4.4*,-3,-3
CCOC(=O)CN1C(=O)[C@]2(OCCC=C[C@H]2C)c2cc(OC)ccc21,0,0,·,0,-2
CCN(CC)C(=O)CC[C@H]1CC[C@]2(CCCN(C(=O)c3cccnc3)C2)O1,-2,0,·,0,0
COc1cccc2sc3cc(C#CC4(O)CCCCC4)ccc3c(=O)c12,1,2,1,2,10*
Cc1c(OC(=O)c2ccc([N+](=O)[O-])cc2)c2c(c[n+]1C)COC(C)(C)OC2,·,·,0,·,·
SMILES,ssDAF-12 act,DAX1 inh-1,DAX1 inh-2,hcDAF-12 act,hgDAF-12 ag
CCOC(=O)c1ccc(-n2c(C)nc3ccc(Br)cc3c2=O)cc1,2.7*,0,2,2,1
COc1ccc(N2CC(=O)N(c3ccccc3)C2=S)cc1,0,2,0,4,12*
O=C(NNC(=O)c1cc(Cl)nc2ccccc12)c1ccccc1F,1.1*,1,-2,2,-1
O=C1/C(=C/N(C(=O)c2ccco2)c2ccc(Br)cc2)Sc2ccccc21,·,·,4.7*,·,·
COc1ccc(C(CNC(=O)CSc2ccccc2F)N2CCOCC2)cc1 (configuration not stated),1.1*,0,0,-1,-1
CCOC(=O)c1sc(=NC(=O)c2ccc(OC(C)C)cc2)n(C)c1C,-2,2,0,1,1
O=C(Nc1ccc(N2CCOCC2)c(Cl)c1)c1ccc(-n2cnnc2)cc1,-1,1,0,2,0
C(#Cc1ccc2c(c1)COc1c3ccccc3nn1-2)c1ccccc1,0,1,4,4,8
COc1ccc(C2C=C(C)Nc3ncnn32)cc1 (configuration not stated),-1,2,4.6*,0,3
Cc1ccccc1C1CC(c2ccccc2OC(F)F)Nc2ncnn21 (configuration not stated),-1,0,-1,1,-1
O=C(O)CCCCCNC(=O)CCn1nnc2ccccc2c1=O,-2,0,5.9*,-1,-1
COc1ccc(/[N+]([O-])=C/c2ccoc2)cc1,0,3,3,2,11*
CCCCCCCCN1C(=O)[C@@H](CC(=O)N2CCCC2)C[C@@]2(C(=O)OC)C1=C[C@H](C(C)C)O[C@@H]2C1CC1,-1,-1,·,0,0
CC(C)CNC(=O)C1CSCCS(=O)(=O)N1Cc1ccc(F)cc1 (configuration not stated),-2,0,·,-2,3
O=C(O)c1ccc(-c2noc(-c3cccc(F)c3)n2)cc1,-1,2,2,0,6
Cc1cccc(C(=O)OCC(=O)c2ccc3c(c2)OCO3)c1O,0,3.9*,2,3,9
O=C(Cc1csc(Nc2nc(=S)[nH]c3ccccc23)n1)NCc1ccccc1Cl,1.2*,-1,0,5.9*,7
COc1ccc(-n2c(SCC(=O)Nc3ccc(OCc4ccccc4)cc3)nnc2-c2ccc(C)cc2)cc1,-1,-1,·,-1,10
CNS(=O)(=O)c1cccc(C(=O)OCC(=O)Nc2ccc(-c3nc4ccc(C)cc4s3)cc2)c1,·,·,2,·,·
CCn1c(SCC(=O)N2CCCCC2)nc2c([nH]c3ccccc32)c1=O,0,1,2,2,4
O=C(Nc1ccc(N2CCOCC2)c(Cl)c1)c1ccc(F)cc1,-1,1,5.2*,0,6
CCc1nnc(NC(=O)c2ccc(OC)cc2)s1,-1,3,2,2,11*
Cc1cccc(OCC(=O)NCC(=O)N=Nc2c(O)[nH]c3ccc([N+](=O)[O-])cc23)c1,0,0,6.1*,3,3
COc1cccc(CNC(=O)[C@H]2CCCN2C(=O)[C@H]2CCCN2)c1,-1,0,·,1,-3
